Sampled rows, rich in hits. Any-hit rate of the full collection: about 19%.
TDP1 cell noCPT: qHTS for Inhibitors of human tyrosyl-DNA phosphodiesterase 1 (TDP1): qHTS in cells in absence of CPT; 420,000 tested, 15% active; AID 686978, 2013; DT40 Tdp1-/- hTDP1 cells, no CPT, ATP luminescence, 48 h; Potency, µM (series often up to 46.2 µM), without a hit: at the highest dose activity change, negative = growth inhibition, most hits filed as inhibitors; also: nearly all actives have a fitted effect of over 55% in size
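Cells were dispensed at 400 per well, compounds added by pin tool, plates incubated ≥48 hr at 37 °C, then CellTiter-Glo added for 30 min at room temperature before luminescence reading. Line: DT40 Tdp1-/- complemented with hTDP1; camptothecin omitted.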
HT1080 IDH1KD tx: HT-1080 IDH1 knockdown cell toxicity (counter line); HT-1080 IDH1 knockdown viability, ATP luminescence, 48 h; Potency, µM (titrated, usually from 46.1 µM), inactives show at the highest dose activity, negative = toxicity, most hits filed as cytotoxic; 360,000 tested, 2% active; AID 686971;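 also: 0% = DMSO wells and -100% = cell-free medium wells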
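Knockdown cells (IDH1KD HT-1080) received compounds 2 h after plating at 750 cells/well and were kept 48 h at 37 °C in 5% FBS RPMI. A CellTiter-Glo luminescence read gave % activity for curve fitting.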
HT1080-NT tox: kills 2HG-producing HT-1080-NT fibrosarcoma cells. Potency, µM (top dose mostly 46.1 µM), inactives show at the highest dose activity, negative = less viability, usual class: cytotoxic. AID 686970. HT-1080-NT fibrosarcoma viability, CellTiter-Glo ATP luminescence, 48 h. 360,000 tested, 1.6% active;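 also: NT is the 2HG producing partner of a matched IDH1 knockdown line; 0% = DMSO-treated cells and -100% = media-only wells without cells; nearly all actives have a fitted effect of over 55% in size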
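A 48-hour cytotoxicity screen used HT-1080-NT cells plated 2 hours before compound delivery. ATP-based CellTiter-Glo luminescence measured viability, normalized to DMSO and no-cell controls.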
KB-3-1 tox: KB-3-1 parental cell cytotoxicity; KB-3-1 viability, CellTiter-Glo ATP luminescence, 72 h; Potency, µM (doses to about 46.1 µM), most hits filed as cytotoxic; 400,000 tested, 1.4% active; also: nearly all actives have a fitted effect of over 60% in size
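Parental KB-3-1 viability, qHTS format: 72 h compound exposure, 37 °C; CellTiter-Glo; media-only wells and DMSO plates as controls; concentration-effect fits on corrected data.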
KB-V1 MDR tox: kills drug-selected multidrug resistant KB-V1 cells | Potency, µM (series often up to 46.1 µM), hits mostly cytotoxic | AID 1347076 | KB-V1 MDR cells viability, CellTiter-Glo, 72 h | 400,000 tested, 3.4% active; also: nearly all actives have a fitted effect of over 60% in size
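Following 72 h at 37 degrees C with compound, KB-V1 cell viability was read by CellTiter-Glo luminescence, medium being phenol-red-free DMEM plus 10% FBS; concentration-response parameters came from normalized, curve-fitted qHTS data.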
DT40 TDP1 CPT: growth inhibition of DT40 Tdp1-/-;hTDP1 cells with camptothecin (screen for TDP1 inhibitors) | Potency, µM (series often up to 46.2 µM), without a hit: at the top dose activity change, negative = growth inhibition, usual class: inhibitors | chicken DT40 Tdp1-/-;hTDP1 cells + 20 nM CPT, ATP luminescence, 48 h | 420,000 tested, 12% active; also: nearly all actives have a fitted effect of over 55% in size
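Chicken DT40 Tdp1-/- cells complemented with human TDP1, 400 cells/well, exposed to compounds plus 20 nM camptothecin for at least 48 h at 37 C; viability read as ATP content by CellTiter-Glo luminescence.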
* hit, by the source's call; i = inactive; ? = inconclusive; . = not tested or not shown; ! = repeats disagree. Calls follow the shape of the dose curve; as a rule, active = well fitted curve in the direction sought with a large enough effect; inconclusive = small, poorly fitted or top-dose-only effect, or another doubt; inactive = no such curve, though single readings can be large; an effect the other way counts as inactive or inconclusive. Unless noted, % is scaled to controls: 0 for no effect and ±100 for the full control effect; potency is read from the fitted curve at half-maximal effect.

SMILES | TDP1 cell noCPT | HT1080 IDH1KD tx | HT1080-NT tox | KB-3-1 tox | KB-V1 MDR tox | DT40 TDP1 CPT
C[n+]1c(-c2ccccc2)sc2ccccc21 | 1.03µM* | -1.8% | -0.6% | i | i | 1.3µM*
CCOC(=O)/C=C(C)/C=C/C[C@@H](C)CCCC(C)C | 5.2% | . | . | . | . | -7.9%
O=C(OC1CCN(CCCl)CC1)C(c1ccccc1)c1ccccc1 | ? | -21.9% | -24.9% | i | i | 16.4µM*
c1cc2c(cc1-c1ccc3c(c1)OCO3)CNCc1cnnn1-2 | ? | 10.8% | 21.2% | i | i | ?
C/C(=N\N1CCCCCC1)c1c(O)n(C2CCCCC2)c(=O)[nH]c1=O | ? | -28.3% | ? | i | i | -16.6%
C=C(C)CSc1nnc([C@@H](N)Cc2c[nH]c3ccccc23)o1 | -22.5% | 1.8% | 13.0% | i | i | -10.5%
c1ccc2c(c1)CNCc1cnnn1-2 | 6.3% | 11.6% | 18.4% | i | i | -5.4%
CC(=O)Nc1ccccc1C(=O)OCc1ccccc1F | -8.1% | -0.6% | 5.7% | i | i | -3.4%
COc1ccc(-c2nc3ccccc3c(=O)n2-c2cccnc2)cc1 | -20.5% | 9.8% | 6.2% | i | 13µM* | ?
CCC1CN1P1(=O)OCC(C)([N+](=O)[O-])CO1 (stereo not given) | ? | -1.9% | -1.4% | i | i | ?
COC(=O)C1=C(c2cccc(C#N)c2)C[C@@H]2CC[C@H]1N2C(=O)NCCO | 4.3% | 19.0% | 1.4% | i | i | -1.7%
Cc1cc(-n2c(/C=C/c3ccc(Br)s3)nc3ccccc3c2=O)ccc1Br | ? | . | . | i | ? | 14.6µM*
COC(=O)c1nc(-c2ccc3c(n2)C(=O)C(N)=C(OC)C3=O)c(N)c(-c2ccc(OC)c(OC)c2O)c1C | 0.92µM* | ? | ? | ? | 10.3µM* | 0.461µM*
COc1cc2c(cc1OC)[C@@H]1C(=O)c3ccc4c(c3O[C@@H]1CO2)C[C@H](C(C)C)O4 | 0.164µM* | -26.4% | ? | ? | ? | 0.259µM*
CCC(=O)OC1(Cc2ccc(CC)cc2)CC(C)N(C)CC1C (stereo not given) | -24.2% | -3.1% | -9.6% | i | i | -23.5%
c1ccc(CCN2CCCC2)cc1 | -6.5% | . | . | i | i | -0.5%
CS(=O)(=O)c1ccc(C2=C(CNC(=O)c3nccs3)[C@H]3CC[C@@H](C2)N3CCOc2ccccc2)cc1 | ? | -2.0% | 1.6% | i | i | -15.9%
COc1ccc2c(c1OC)C(=O)O[C@H]2[C@@H]1c2cc3c(cc2CCN1C)OCO3 | -15.5% | -0.5% | 19.7% | i | i | -8.1%
COc1ccc(Sc2cnn(-c3ccccc3)c(=O)c2Cl)cc1 | ? | -29.0% | -4.2% | i | i | ?
COc1nc2ccccc2nc1N1CCN(C)CC1 | 0.8% | 5.7% | -0.3% | i | i | 2.0%
O=c1[nH]c2ccccc2c(=O)n1-c1ccc(Cl)cc1Cl | 18.4µM* | -26.2% | -4.1% | i | ? | 16.4µM*
CN(CC#CCN1CCCC1)C(=O)c1cccc(Cl)c1 | . | . | . | i | i | .
CCCCCCC(=O)N/N=C/c1c(O)n(C(C)CC)c(=S)[nH]c1=O (stereo not given) | 9.2µM* | 14.6µM* | ? | ? | i | 13µM*
CCC1(C2=NCCN2)Cc2ccccc2O1 (stereo not given) | 4.73µM*! | 3.6% | -2.9% | i | i | 4.73µM*!
O=C(Cc1ccccc1F)N1CCN(CC(=O)N2CCCC2)CC1 | -9.1% | 15.3% | 4.7% | i | i | 17.1%
SMILES | TDP1 cell noCPT | HT1080 IDH1KD tx | HT1080-NT tox | KB-3-1 tox | KB-V1 MDR tox | DT40 TDP1 CPT
CC(C)=CCCC1(C)C=Cc2c(O)c3c(c(CC=C(C)C)c2O1)OC12C(=CC4CC1C(C)(C)OC2(C/C=C(/C)C(=O)O)C4O)C3=O (stereo not given) | 3.66µM* | . | . | . | . | 4.61µM*
CC(C(=O)c1c[nH]c2ccccc12)N1CCc2ccccc2C1 (stereo not given) | ? | -22.1% | -1.6% | ? | i | 16.4µM*
Cc1cc(/C=C/c2cccc3sc(C)[n+](CCCCI)c23)ccc1N(CCCl)CCCl | 1.58µM* | . | . | i | i | 2µM*
CN=C1CN=C(c2ccc[nH]2)c2cc(Cl)ccc2N1 | 0.112µM* | . | . | ? | i | 0.0794µM*
O=c1[nH]c2ccccc2n1C1CCN(Cc2ccc(-c3nc4ccc(F)cc4nc3-c3ccccc3)cc2)CC1 | 6.51µM* | ? | 20.6µM* | ? | ? | 4.11µM*
CC12CC(=O)C3C(CCC4CC(=O)C=CC43C)C1CCC2=O (stereo not given) | ? | 15.5% | 15.2% | i | i | -21.3%
C[C@H](N)C(=O)c1ccccc1 | -14.0% | . | . | . | . | -9.8%
Cc1cc(NC(=O)c2cccn(Cc3cccc([N+](=O)[O-])c3)c2=O)no1 | -12.1% | . | . | i | i | -14.1%
CN1C(C(=O)NCc2cccc(C(F)(F)F)c2)CC2Cn3c(nc4cc5ccccc5cc43)C21 (stereo not given) | 18.4µM* | -2.9% | -2.8% | i | i | ?
C=CCN1C(=O)C2(C(C(=O)OC)=C(N)Oc3c2c(=O)oc2ccccc32)c2ccccc21 (stereo not given) | ? | . | . | ? | i | ?
COC(=O)C1=C(c2c(C)noc2C)C[C@@H]2CC[C@H]1N2C(=O)N1CCCCC1 | -7.3% | 0.0% | 21.7% | i | i | -15.5%
COC(=O)C1=C(c2cc3ccccc3o2)C[C@@H]2CC[C@H]1N2C(=O)N1CCCCC1 | 2.31µM* | 10.3µM* | ? | 5.8µM* | ? | 4.61µM*
Cn1cc(/C=C(\C(=O)O)C(C(=O)O)=C2CCCCC2)c2ccccc21 | 14.6µM* | 5.3% | -1.2% | i | i | 23.1µM*
Cc1ccc(N)c(C(=O)c2ccccc2)c1 | -12.9% | -0.1% | -0.2% | i | i | -1.2%
CCOc1ccc(CNC(=O)CSc2c3c(nc4cc(Cl)ccc24)CCCC3)cc1 | ? | . | . | i | i | ?
O=C(NCC1=C(c2ccc3ccccc3c2)C[C@@H]2CC[C@H]1N2Cc1ccco1)c1nccs1 | 16.4µM* | -2.2% | -18.2% | i | i | ?
CN1C(=O)/C(=C/c2cccn2-c2ccc3ccccc3c2)C(=O)NC1=S | 5.17µM* | ? | ? | ? | ? | 3.26µM*

Screening results: PubChem BioAssay, National Center for Advancing Translational Sciences (NCATS)
